Measured values: PubChem BioAssay
Active and inactive are the calls of the source.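 Rule for the calls, unless noted: active = compounds whose cell count with miR-34 switched on is under 0.7 times the count with it off; inactive = the rest.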

How the values were obtained:
[1] = sensitizers of A549 cells to miR-34 induction, primary screen, imaging, A549 dox-inducible miR-34, nuclei and caspase counts (AID 1347080); conditions: A549 miR-34 inducible, Hoechst nuclei count, 48 h
[2] = viability rescue of complex I mutant cybrids, primary screen, cell-based, galactose medium, ATP luminescence (AID 1645843;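 active = z-score of at least 1.8 in each of two replicates, scored against plate mean and spread of sample wells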;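 note: positive z means more ATP and so rescue of galactose-driven cybrid death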); conditions: complex I mutant cybrid cells, 72 h, stronger effect = higher value
[3] = circadian clock period modulators, cell-based, LOPAC library, luminescence reporter (AID 2774; call rule not given here;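 note: values are relative to mean of DMSO wells on each plate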); conditions: circadian reporter cells, at 7 µM, actives lie on both sides
[4] = hESC survival regulators, cell-based (AID 493140; call rule not given here;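 note: cells exposed to compounds for four days before counting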); conditions: human embryonic stem cell survival screen; stronger effect = higher value
[5] = liver-stage malaria parasite growth inhibition, primary screen, cell-based, HepG2, luciferase luminescence, HepG2 viability (AID 624349; in the data active = parasite load remaining mostly below about 12%, no sharp cut-off; inactive = mostly above about 10%;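 note: 100% = mean of DMSO negative control wells on the same plate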); conditions: P. berghei liver stage in HepG2, luciferase luminescence, concentration not given here; parasite load remaining: stronger effect = lower value; viability: measured here: HepG2 viability without parasites
[6] = system: Hepatitis C virus NS3 helicase; test: HCV NS3 helicase inhibitors, primary screen, biochemical, fluorescence polarization, LOPAC1280 library (AID 687035; in the data active = inhibition above about 37%); conditions: Purified HCV NS3 helicase, Cy5-dT15 ssDNA binding fluorescence polarization; stronger effect = higher value; concentration not given here
[7] = Cy5 fluorescence quenching or enhancement artefacts, artefact control for HCV NS3 helicase inhibitor project, biochemical, LOPAC1280 (AID 687037; call rule not given here); conditions: Cy5-DNA-NS3h complex fluorescence interference counterscreen
[8] = stronger effect = lower value, cell number ratio, induced over uninduced
[9] = measured here: relative caspase fold change +Dox/-Dox
[10] = measured here: total cells with miR-34 induction, stronger effect = lower value
[11] = measured here: total cells without miR-34 induction

With `CC(C)(C)NC(=O)C1CCC2C3CCC4NC(=O)C=C[C@]4(C)C3CC[C@]12C` (stereo partly specified) the fold change [1, 8] was 0.939 (inactive), the fold change [1, 9] was 1.36 and the cell count [1, 10] was 8850. For the same compound, the cell count [1, 11] was 9430 and the z-score [2] was 0.345 (inactive).
For `CN1CC(=O)N2C(Cc3c([nH]c4ccccc34)C2c2ccc3c(c2)OCO3)C1=O` (stereo unspecified), the fold change [1, 8] was 0.932 (inactive), the fold change [1, 9] was 1.44 and the cell count [1, 10] was 6940. The cell count [1, 11] was 7450 and the z-score [2] was 1.56 (inactive).
In the case of `CNC(=O)[C@H]1O[C@@H](n2cnc3c(NCc4ccc(I)cc4)nc(Cl)nc32)[C@H](O)[C@@H]1O`, the fold change [1, 8] is reported as 1.02 (inactive), the fold change [1, 9] is reported as 1.05 and the cell count [1, 10] is reported as 5610. The cell count [1, 11] was 5510 and the z-score [2] was 1.29 (inactive).
In the case of `OCC1OC(n2cnc3c(NC4CCCC4O)ncnc32)C(O)C1O` (stereo unspecified), the fold change [1, 8] is reported as 0.907 (inactive), the fold change [1, 9] is reported as 0.906 and the cell count [1, 10] is reported as 9400. For the same compound, the cell count [1, 11] was 10400 and the z-score [2] was 0.73 (inactive).
In the case of `CC(=O)C1CCC2C3CCC4=CC(=O)CC[C@]4(C)C3CC[C@]12C` (stereo partly specified), the fold change [1, 8] is reported as 0.861 (inactive), the fold change [1, 9] is reported as 1.42 and the cell count [1, 10] is reported as 7200. For the same compound, the cell count [1, 11] was 8360 and the z-score [2] was -0.365 (inactive).
In the case of `CCC(=O)O[C@]1(C(=O)SCF)C(C)CC2C3CC(F)C4=CC(=O)C=C[C@]4(C)[C@@]3(F)C(O)C[C@@]21C` (stereo partly specified), the fold change [1, 8] is reported as 0.897 (inactive), the fold change [1, 9] is reported as 1.65 and the cell count [1, 10] is reported as 6980. The cell count [1, 11] was 7780 and the z-score [2] was 1.79 (inactive).
With `CC(=O)OC1CC2CCC3C(CCC4(C)C3CC([N+]3(C)CCCCC3)C4OC(C)=O)C2(C)CC1[N+]1(C)CCCCC1` (stereo unspecified) the fold change [1, 8] was 0.885 (inactive), the fold change [1, 9] was 2.7 and the cell count [1, 10] was 8890. For the same compound, the cell count [1, 11] was 10000 and the z-score [2] was 0.825 (inactive).
For `C=C1C(=CC=C2CCC[C@@]3(C)C2CCC3C(C)C=CC(O)C2CC2)CC(O)CC1O` (stereo partly specified), the fold change [1, 8] was 1.02 (inactive), the fold change [1, 9] was 1.9 and the cell count [1, 10] was 9990. For the same compound, the cell count [1, 11] was 9800 and the z-score [2] was -1.44 (inactive).
With `C=CCC1C=C(C)CC(C)CC(OC)C2O[C@@](O)(C(=O)C(=O)N3CCCCC3C(=O)OC(C(C)=CC3CCC(O)C(OC)C3)C(C)C(O)CC1=O)C(C)CC2OC` (stereo partly specified) the fold change [1, 8] was 1.03 (inactive), the fold change [1, 9] was 1.03 and the cell count [1, 10] was 5920. For the same compound, the cell count [1, 11] was 5760 and the z-score [2] was 0.96 (inactive).
For `C[C@]12CCC3c4ccc(O)cc4CCC3C1CCC2O` (stereo partly specified), the fold change [1, 8] was 1.11 (inactive), the fold change [1, 9] was 1.15 and the cell count [1, 10] was 6850. The cell count [1, 11] was 6160 and the z-score [2] was 0.465 (inactive).
For `C[C@]12CC(O)C3C(CCC4=CC(=O)CC[C@@]43C)C1CCC2C(=O)CO` (stereo partly specified), the fold change [1, 8] was 0.859 (inactive), the fold change [1, 9] was 2.3 and the cell count [1, 10] was 7080. The cell count [1, 11] was 8240 and the z-score [2] was 0.21 (inactive).
For `NC(C(=O)NC1C(=O)N2C(C(=O)O)=C(Cl)CSC12)c1ccccc1` (stereo unspecified), the fold change [1, 8] was 1.39 (inactive), the fold change [1, 9] was 0.686 and the cell count [1, 10] was 9470. The cell count [1, 11] was 6800 and the z-score [2] was 0.295 (inactive).
In the case of `COc1c2c(nc3ccccc13)OC(C(C)(O)CO)C2` (stereo unspecified), the period change [3] is reported as 0.065 h (inactive), the survival [4] is reported as 14.3 (inactive) and the parasite load remaining [5] is reported as 78.4% (inactive). The viability [5] was 73.1%, the fold change [1, 8] was 0.919 (inactive) and the fold change [1, 9] was 0.535. It also gave a cell count [1, 10] of 8340 and a cell count [1, 11] of 9080.
With `NC(=S)c1ccc[n+]([C@@H]2O[C@@H](COP(=O)([O-])OP(=O)(O)OC[C@H]3O[C@@H](n4cnc5c(N)ncnc54)C(OP(=O)(O)O)[C@H]3O)C(O)C2O)c1` (stereo partly specified) the period change [3] was 0.055 h (inactive), the inhibition [6] was -5% (inactive) and the fluorescence ratio (interference) [7] was 1 (inactive). For the same compound, the fold change [1, 8] was 0.943 (inactive), the fold change [1, 9] was 1.17 and the cell count [1, 10] was 10100. For the same compound, the cell count [1, 11] was 10700 and the z-score [2] was 0.57 (inactive).
